We go through 105 sequences from PubChem BioAssay AID1347423 (Functional Genomics Laboratory (NCATS/FGL), 2020).

Hit rate of the full screen: of about 52,000 sequences, about 210 (0.4%) were called active.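 How the source made its calls: active means gene whose silencing raises cell survival under the drug, median off-target-corrected z-score across its silencing RNAs 2 or more; inactive means the rest.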 The sample as a whole holds a higher share of actives than the screen did.

A short description of this experiment: Resistance to Poly (ADP-Ribose) Polymerase inhibitor: Gene Identification via Genome-wide siRNA Screen. Particulars: mouse BRCA2 R2336H ES cells, olaparib, CellTiter-Glo viability; active compounds read high. An excerpt:
The role of Poly (ADP-Ribose) Polymerase (PARP) proteins in DNA repair has been elegantly utilized for the synthetic lethality-based treatment of BRCA-deficient tumors by PARP inhibitors. PARP inhibitors are now being used for treatment of BRCA-deficient breast and ovarian cancers. […] While several mechanisms of drug resistance have been identified, majority of these tumors develop drug resistance due to unknown causes. To identified novel regulators of chemo-resistance in BRCA2-mutated cells, we performed a genome wide siRNA library screen. We have found ES cells expressing a hypomorphic allele of BRCA2 to be hypersensitive to PAPP inhibitors (such as olaparib). We used ES cells expressing a mutant allele of BRCA2 that has a single amino acid substitution at position 2336 (arginine to histidine, R2336H). The screen was conducted using an Ambion (Thermo) Silencer Mouse Genome siRNA collection. The library targets 17,575 mouse genes with 3 siRNAs per gene. TET2 (E130014J05Rik) was identified as a top candidate.
Transfections were performed in 384 well plates (Corning 3707). Plates were coated with 0.1% gelatin in H2O overnight at ambient temperature. Gelatin solution was aspirated (BioTek EL406) and siRNAs were printed using a Bravo VPrep liquid handler integrated within a BioCel automation platform (Agilent). Cell viability was measured using CellTiter Glo (Promega). For transfections, […] of serum free media containing Lipofectamine RNAiMax […] was added to wells containing siRNA (0.8pmol). Lipid and siRNA were allowed to complex for 45 min at ambient temperature before addition of 1000 cells in DMEM, 30% FBS to yield final transfection mixtures containing 20 nM siRNA in DMEM, 15% FBS. PARPi (olaparib, AZD2281) was added 48 h post-transfection (500 nM) and viability (CellTiter Glo, Promega) was assayed 72 h later on a PerkinElmer Envision 2104 Multilabel plate reader. Ambion Silencer Select Negative Control #2 was incorporated on all screening plates (16 wells) and the median negative control value on each plate was used for normalization. An siRNA targeting Trp53 was used as a positive control. This control yielded a median protective effect of ~1.9 fold versus negative control throughout the screen. The median absolute deviation (MAD) based z-score was calculated for each siRNA. Genes were then ranked by taking the median value for all siRNAs tested against a given gene. Scores were also adjusted for seed-based off-target effects to help deprioritize likely false positives.
For GGCACAGGGACCAUUGUUGTT against Hsd17b1, the z-score was 2.34 (active). As for GCCCAAUAUACUCUAAGGGTT against Cdh20, the z-score is 0.338 (inactive).

Turning to “GGACCUAUUUCUCUGCUCCTT against E330026B02Rik”, the z-score is -0.251 (inactive). For GGUGAUCAAUCCUCUAAUATT against Cri2, the z-score was 3.03 (inactive). For the sequence “GGCUUGGAAGGAUUAGAAGTT against 4930418G15Rik”, the z-score was -0.344 (inactive). As for GCGCAAGUACCUCAAGAGUTT against Grem2, the z-score was 0.717 (inactive). The value for CCUAAAUUCGGUUUGAAUCTT against Fath was 2.74 (active); that for GUCUCUCUUUUAACAUGCUTT against Ceacam13 was 2.49 (inactive); that for GGAGACAAAUAUGAUGUAUTT against Hook1 was -1.94 (inactive). The figure for “GGAGAGAACUGGAAGAGAGTT against 0610040D20Rik” is -2.18 (inactive).

As to GCCUCCACAUAGCUUCAACTT against 1110030H02Rik, the z-score is 1.14 (inactive). For the sequence CCAAACUUACAAAUAUGCGTT against Sgpp1, the z-score was 3.3 (active). The value for “CCCUAAUAGAACUAAUGAATT against Kpnb1” was -3.47 (inactive); that for GGAACAUCAGGUGCAUGUGTT against Pkd1 was 1.9 (inactive). Turning to GAGAAUCCAGAACUCCAAUTT against Olfr952, the z-score is -0.963 (inactive). The figure for GCAAGAGUCUGCUACGACATT against Opn1sw is 0.0796 (inactive).

On to GCUGGUGUCAUUAGACAGUTT against Npc1l1, for which the z-score is -0.302 (inactive). As for GGGAGAAGAAAUGGUUUAATT against B230315M08Rik, the z-score is 1.54 (active).

As for GGAUUGCUGUGCCUUAUGATT against 2010004A03Rik, the z-score was 0.503 (inactive). As to GGUCAAUUAUGAAGAGUUUTT against Calm3, the z-score was 1.59 (inactive).

Consider GGCUAUGCAGCAUAUUAUATT against Ndufa1, for which the z-score was -0.819 (inactive). The value for GGGCUAAAGUUGAUAAUAATT against Psmc3 was -3.32 (inactive); that for “GGUUUUGGCUCGAAGGAAATT against Tead2” was -1 (inactive); that for CCCUAGAAUGGGAAUGUCATT against C030022K24Rik was 0.313 (inactive). In the case of GGAAAUAAGACUCAGGUCATT against Gtf2a1, the z-score is -1.44 (inactive). As for GGCACAUGCCCUUUUCUACTT against Cog1, the z-score was 0.266 (inactive).

Regarding GGGACUUCUUGUGAAUGGATT against Mobp, the z-score is -0.971 (inactive). Turning to GGAUAAUUCAGACAACAAUTT against Fus, the z-score is 3.47 (active). For GCAGGGACCGUCUAUAACUTT against Ptprb, the z-score was -0.654 (inactive). For GCUUUACCUGCUCAGAAGCTT against Olfr520, the z-score was 0.553 (inactive). For the sequence CGAGAUCACGAGAUCGGUUTT against Prdm4, the z-score is 2.21 (inactive). The figure for “GGAUGUUCAUCUAUUUCUUTT against Mja1l” is -0.191 (inactive). The value for GGCAUCACUGAUGAAUGAATT against Pacsin2 was -0.947 (active). Regarding “CACGGGCAUCCUUGACUCCTT against Mbp”, the z-score is 0.994 (inactive). Consider CCACACUGAGGACUAUAUUTT against Cstf1, for which the z-score is 0.623 (inactive). The value for GCUUACCUUGACCAACCUCTT against Chrng was 1.84 (active); that for GGUGGCAUGUCAUUGCUUCTT against Igf2 was 1.16 (inactive).

“GGAGAGAAAGAAGUUGUUGTT against Lcn5”: the z-score was 2.43 (inactive). As to GCCAAUGAUGUAGCAAAUUTT against Slc20a1, the z-score is 2.1 (active).

“GGCCAAAUUCUUCAGCAGATT against Rpl27a”: the z-score was -2.82 (inactive). In the case of “GCUUAAAGAUCGAUCCCGCTT against Slc38a4”, the z-score is 0.666 (inactive). Regarding GGUCACUGUUUCCCUAGACTT against Prss33, the z-score is -0.494 (active). In the case of CCAUAGCACUAAAUCAGAUTT against 4933421G18Rik, the z-score was 0.387 (inactive). As for CCUAUAUGCGCUAUUUGAATT against 4732465J09Rik, the z-score was 0.557 (inactive). “GCUUCUAAUUGGAGAUUGCTT against Ngfrap1”: the z-score was 1.44 (inactive).

Turning to CGGACAGAUACAAUAGCUATT against BC057627, the z-score was 3.74 (active). Consider GGGCCUUUGGAUGUUGCUATT against Abcc10, for which the z-score was 1.24 (inactive).

Consider GCAGGUGCCAACAUUAUUGTT against 0610039C21Rik, for which the z-score was 1.5 (inactive). For GGAAUGUUCUGUCGCUAUGTT against Nrp1, the z-score is 0.0552 (inactive). As for GCCAUUCCGGCAGUAUUACTT against Pdcd7, the z-score was 0.524 (inactive). As for GGCCUAAAUUGACAAACUUTT against Mgea5, the z-score was 0.366 (inactive). For the sequence “CCUUGAUGACGAAAACAUATT against Plekha2”, the z-score was 0.756 (inactive). On to GCAGUAUAUCCUACAUUGGTT against Olfr510, for which the z-score was 1.69 (active).

“GAAUCUAAAGAUGAACACCTT against 0610009B22Rik”: the z-score was -0.48 (inactive).

Turning to “CCUGCAGCUGUAAAACCUGTT against Mt4”, the z-score is -0.909 (inactive). As to GGGACUUUCAUAAUGCCAGTT against Snip1, the z-score was 0.733 (inactive). On to GCCUCAAAACUUCUUGUUCTT against Mxd3, for which the z-score was 0.892 (inactive). In the case of GGUGAUCCUCAUCAUCAGUTT against 2400010G15Rik, the z-score was 2.76 (active). The value for GCGGGCAAUGCCUUAAAAGTT against D16Ertd607e was 0.194 (inactive); that for GGUCUAUGUACUCGCCAAATT against Ptpns1 was -0.633 (inactive). As for CCUUGUACCCAGUAAAGUCTT against 2310007B03Rik, the z-score is -2.34 (inactive). Take GGCUCCUUAAAGAUAUGUUTT against Nsmaf: the z-score is 0.332 (inactive). With GGAAUCGUCUGAGAAAUUCTT against Lgmn, the z-score was 0.618 (inactive). Regarding GGAGCCAAGUGUGAUUACATT against Pias3, the z-score was -1.38 (active). Turning to GCAGAAUGGUAAAUCCGAUTT against Mc5r, the z-score was 1.96 (inactive). On to GGAACAUUACAAAAGCUCUTT against Slfn1, for which the z-score was -0.715 (inactive). On to “GCUUCCUCUACAUCCUGCUTT against Kcnk15”, for which the z-score is 2.57 (active). With GGAAAAUGUUUUACCAAUGTT against 4930470D19Rik, the z-score was 0.0823 (inactive). For the sequence GGUCAAUUCCCAUACCCUGTT against Trfr2, the z-score is 0.815 (inactive). GGGCACCUAUUCAGAUACCTT against Mtap2: the z-score was 0.64 (inactive). For the sequence “CCUUGUAUCCUUAAUCCUCTT against Ppt1”, the z-score is 0.555 (inactive). Take CCAUUACACAAAGUUUUGCTT against Stard6: the z-score is 0.874 (inactive). Regarding CCAACUUUCUCUUAGGAAATT against Gm580, the z-score is 0.9 (inactive). For the sequence UCAAACUAGGUGCUGUUGUTT against Olfr584, the z-score was -1.11 (active). Regarding “GCCAACUCAGUUUUGAAUGTT against 4930404J24Rik”, the z-score is -0.142 (inactive).

For the sequence CCUCCACUUACUUUGGGUGTT against Cic, the z-score was 1.48 (active). As to GGAGGAGUUGCACCUCAUCTT against Pctk3, the z-score is 0.655 (inactive). The value for GCUCAUUCUUACCAAUCUCTT against 2210413P10Rik was -0.897 (inactive). Turning to CCCAUACUAAAAUUGUUGATT against Adam29, the z-score was 2.32 (active). With GUACGUCAUGGGUCACUUCTT against Pomc1, the z-score was -0.0856 (inactive). In the case of GGCAUUUUUCUUCUCCAAATT against Clns1a, the z-score is -0.934 (inactive).

GGAAGAAGAGCUCUUUAAATT against Acate2: the z-score is 0.108 (inactive). As to GCCCGCUCUCGGAUUUUGATT against Htr1b, the z-score was 2.87 (active). Take GGGACUGUAAUGUUGACACTT against Olfr560: the z-score is 0.851 (inactive).

With GCUAGUUGGAGCUAGAUUATT against E130320D18, the z-score was 0.013 (inactive). Turning to GGAUUCACGUAAGAUUGACTT against Prlpb, the z-score was 1.33 (inactive). Take GGUCAUUGGUCGCUGGUCATT against Gzmm: the z-score is 1.22 (inactive). For GGAGAUAAAGUCUUAUCACTT against 9130017N09Rik, the z-score was 0.803 (inactive). For the sequence GCUGAAACCUCAUGAGGAGTT against Ptpn9, the z-score is 3.06 (active).

As to GGAAAUUUCUUAGCACGAATT against Ppp4r1, the z-score is 0.667 (inactive).

With GACAGGAAGUUGAUGAAUUTT against Raet1a, the z-score was -0.444 (inactive). The figure for GGACUGUCAGUACUGUCAATT against E030025L21Rik is -0.201 (inactive). Regarding “GGACAAGAACUACAUUGAGTT against Eefsec”, the z-score was 2.12 (inactive). In the case of GGCCUUCAAUCACCUAGAGTT against Pde6g, the z-score is 2.23 (active). On to GGUGCCUAAUGGAUAAGAATT against Thrap2, for which the z-score is 0.923 (inactive). The figure for “GCCUUUUAGCUGUUCAGGATT against AI451557” is -1.18 (inactive); for GGAAGUGUUUGAUGUCUUATT against Stk4 it is -1.1 (inactive). Turning to GGAGUGAAAUUUACUGGGUTT against Hdgfrp3, the z-score was 1.78 (inactive). As for CCACUUUCGCUUUACCAAUTT against C330011M18Rik, the z-score was 0.267 (inactive). For CGACUUCAUAAUUAUGCAATT against Als2, the z-score is 0.307 (inactive). On to “GGUGAAAGUGAGAAGGAAGTT against 6720460F02Rik”, for which the z-score is -0.247 (inactive).

With GUCCAUCAGCAGCUCAAUGTT against Ifna5, the z-score is -0.126 (inactive). As to “GCUUUUGAUCCACAGAUUUTT against Prss33”, the z-score was 2.34 (active).

Regarding CGAAAGAAGGUGAGGGCUCTT against Ppp1r9a, the z-score was -0.95 (inactive).

On to CGAUUUCAGCUUAAAGCACTT against Lmo3, for which the z-score was 1.44 (inactive).
